F508del corr: correctors of CFTR F508del function in bronchial epithelial cells. CFBE cells, YFP halide quenching; stimulated with forskolin plus potentiator P3; % fluorescence drop versus neutral controls. activity (quench increase), % at 7.58 µM. hit rate 0.36% among 350,000;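 active = mean added fluorescence quench of at least 8% versus neutral control, with both replicates also reaching 8%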;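 note: cells transiently co-express mutant CFTR-F508del with the halide-sensitive YFP; corrector assay measuring rescue of mutant channel to the surface after 24 h compound exposure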
RAD54 inh: inhibitors of human RAD54 branch migration; RAD54 Holliday junction branch migration, FAM/BHQ fluorescence; inhibition, % at 10.4 µM; hit rate 0.14% among 360,000;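 active = mean normalized replicate activity at least 40 and at least half of replicates scoring 40 or more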;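 note: 0% = median of neutral control wells and 100% = median of positive control wells; inhibitors cause a drop in the FAM fluorescence signal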
dFosB activator: activators of mouse delta FosB homodimer; P13346; purified delta FosB, TAMRA-CDK5 oligo fluorescence polarization; percent of positive-control signal above neutral wells; activation, % at 25 µM; hit rate 0.99% among 340,000; AID 493131;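 active = mean activation above about 17%, with every replicate also reaching it, limit read from the data, passing the limit was not always enough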
Target sequence (P13346 whole entry, looked up): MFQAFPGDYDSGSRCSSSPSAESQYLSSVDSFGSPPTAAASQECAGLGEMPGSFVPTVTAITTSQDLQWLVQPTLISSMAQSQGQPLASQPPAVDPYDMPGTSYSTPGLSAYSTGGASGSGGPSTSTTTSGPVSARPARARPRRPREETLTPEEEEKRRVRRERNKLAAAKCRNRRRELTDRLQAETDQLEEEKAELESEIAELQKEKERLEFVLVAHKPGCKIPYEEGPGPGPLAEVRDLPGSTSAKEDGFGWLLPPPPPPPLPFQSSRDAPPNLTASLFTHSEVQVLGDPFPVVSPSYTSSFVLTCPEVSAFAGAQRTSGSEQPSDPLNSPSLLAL
Glyco luc inh: N-linked glycosylation inhibition; D54 ERlucT glycosylation luciferase reporter, 24 h; percent of 100 nM tunicamycin response; reporter increase, % at 12.5 µM; hit rate 0.23% among 360,000;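 active = mean luciferase reporter signal, scaled so untreated is 0 and the glycosylation-blocking control 100, at or above a set limit in every replicate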;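 note: luciferase carries N-glycosylation sites so blocking glycosylation raises the light; 0% = median of neutral control wells and 100% = median of 100 nM tunicamycin wells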
PvdQ inh: P. aeruginosa PvdQ acylase inhibition | purified PvdQ acylase, fluorescence plate reader | inhibition, % at 10 µM | hit rate 0.063% among 340,000 | AID 488965; in the data active = inhibition above about 30%, passing the limit was not always enough;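 note: 0% = vehicle neutral wells and 100% = reference inhibitor wells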
RAD52 anneal inh: blocks human RAD52 DNA annealing; P43351; recombinant RAD52 DNA annealing, FRET fluorescence; inhibition, % at 18.7 µM; hit rate 0.46% among 360,000; AID 651710;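 active = every replicate showing at least 50% inhibition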
* = called active by the depositor; nt = no result shown; ! = not confirmed by another sample. Only some compounds are listed: those with a hit (about 1.5% of all), similar ones and a draw of the others.

SMILES	F508del corr	RAD54 inh	dFosB activator	Glyco luc inh	PvdQ inh	RAD52 anneal inh
O=C(COC(=O)CCC(=O)c1cccs1)Nc1ccc(F)c(F)c1F	-0.2	4.7	-3.6	-0.2	-11.7	-22.4
Cc1cc(C)nc(N/N=C/c2ccccc2Cl)n1	-1.7	0.3	nt	0.8	nt	-8.6
COc1ccc(NC(=O)N2CCCCN3[C@@H](CO)[C@@H](c4ccc(C#Cc5ccccc5)cc4)[C@@H]3C2)cc1	-2.9	5.4	nt	nt	nt	96.6*
CCN(CC)CCNC(=O)c1c(C)n(-c2ccccc2)c2cc(Br)c(OC)cc12	nt	9.7	25.9*	-0.7	3.0	nt
COc1ccc(NC(=O)N[C@@H]2CC[C@@H](CCNS(=O)(=O)c3cccc(Cl)c3)O[C@@H]2CO)cc1	4.2	1.9	nt	nt	nt	7.2
CCOC(=O)c1cnc(COc2ccc(OC)cc2)[nH]c1=O	52.6*	nt	-1.0	-1.5	0.0	-2.7
C[C@@H]1CN([C@@H](C)CO)C(=O)c2cc(NS(=O)(=O)c3cccs3)ccc2O[C@@H]1CN(C)S(=O)(=O)c1ccc(Cl)cc1	-0.5	12.0	nt	nt	nt	-7.5
C(=C\c1ccc(C2[C@@H]3CN(Cc4cccnc4)C[C@H]2N3)cc1)/c1ccccc1 (stereo partly specified)	-0.5	nt	nt	nt	nt	70.4*!
COc1ccccc1NC(=O)N[C@@H]1CC[C@@H](CCNC(=O)Cc2ccccn2)O[C@@H]1CO	-0.5	1.7	nt	nt	nt	-25.0
CCOc1ccc(C(=O)CCC(=O)NCC(=O)Nc2ccc(F)c(F)c2F)cc1	1.3	6.8	nt	0.3	nt	-11.4
COc1ccc(C)c2sc(N(CCN(C)C)C(=O)/C=C/c3cccs3)nc12	2.1	30.5	78.4*	15.8	3.5	13.3
O=C(Cn1cnc2sc3c(c2c1=O)CCCC3)NCC(=O)Nc1c(F)cc(F)cc1Br	-1.3	-12.1	69.0*	0.7	-7.7	-13.2
COc1nc(Nc2nc3ccccc3c(=O)[nH]2)nc2ccc(C)cc12	-9.6	-1.6	-2.7	-8.1	9.4	-1.1
O=C(NNC(=O)c1cc(Cl)ccc1O)c1ccc(NS(=O)(=O)c2cccs2)cc1	-1.7	-16.7	-4.4	-0.5	-6.0	-6.8
C[C@@H]1CCCCO[C@@H](CN(C)Cc2ccc(C(=O)O)cc2)[C@H](C)CN([C@H](C)CO)C(=O)c2cc(NC(=O)c3ccncc3)ccc2O1	2.0	-5.5	nt	nt	nt	104.0*
COc1ccc(NC(=O)Nc2ccc3c(c2)C(=O)N([C@@H](C)CO)C[C@H](C)[C@@H](CN(C)Cc2ccccc2)OCCCC[C@@H](C)O3)cc1	-1.1	0.8	nt	nt	nt	55.7*
CCC(=O)Nc1ccc2c(c1)OC[C@@H](C)N(Cc1ccncc1)C[C@H](C)[C@H](OC)CN(C)C2=O	1.4	1.2	nt	nt	nt	20.2
C[C@H](CO)N1C[C@H](C)[C@H](CN(C)Cc2ccccc2)OCCCC[C@H](C)Oc2ccc(NS(=O)(=O)c3ccc(Cl)cc3)cc2C1=O	-0.7	-1.7	nt	nt	nt	51.9*
COc1ccc(CN(C)C[C@H]2OCCCC[C@@H](C)Oc3ccc(NS(=O)(=O)c4ccc(Cl)cc4)cc3C(=O)N([C@H](C)CO)C[C@@H]2C)cc1	-0.9	-4.7	nt	nt	nt	49.6
COC(=O)c1c(-c2ccc(C)cc2)csc1NC(=O)c1c(-c2ccccc2)noc1C	8.5*	nt	nt	nt	nt	-23.3
COc1ccc(-c2cnc3c(c2)C(=O)N([C@@H](C)CO)C[C@@H](C)[C@@H](CN(C)C(=O)Cc2ccccn2)O3)cc1	0.5	-6.9	nt	nt	nt	5.5
O=C(Nc1ccc(F)cc1)N1CCCCN2[C@H](C1)[C@@H](c1ccc(-c3ccccc3F)cc1)[C@@H]2CO	-0.4	2.0	nt	nt	nt	55.3*
C[C@@H]1CN([C@@H](C)CO)C(=O)Cc2cc(NC(=O)Cn3cnnn3)ccc2O[C@H]1CN(C)S(=O)(=O)c1cccs1	2.2	-2.0	nt	nt	nt	-1.0
C[C@@H]1CCCCO[C@H](CN(C)C(=O)C2CCCCC2)[C@H](C)CN([C@@H](C)CO)C(=O)c2cc(NS(=O)(=O)c3ccc(F)cc3)ccc2O1	-0.3	-1.1	nt	nt	nt	-25.4
CCOC(=O)c1c(NC(=O)COC(=O)c2cnccn2)sc(C(=O)NC)c1C	-1.0	-1.4	39.1*	3.7	-8.5	-1.2
C[C@@H]1CN([C@@H](C)CO)C(=O)c2cc(NC(=O)CCCCCC(=O)Nc3ccccc3N)ccc2O[C@H]1CN(C)S(C)(=O)=O	-0.1	nt	nt	nt	nt	0.0
O=C(COc1ccccc1)Nc1ccccc1C(=O)NC1CC1	1.3	-1.6	7.1	-3.4	-5.8	-9.7
CCCN(C)C[C@@H]1Oc2ncc(C#Cc3cccc(OC)c3)cc2C(=O)N([C@H](C)CO)C[C@@H]1C	1.6	nt	nt	nt	nt	52.7*

Screening results deposited in PubChem by Broad Institute.
